# aSyn 5UTR act – Activators working through SNCA 5'UTR binding (MLPCN); AID 1814; alpha-synuclein 5'UTR reporter, activators screen; activity score, % (tested at 7.5 µM), hits read low; 7.1% of 300,000 active; in the data active = activity score below about -60%
# Active calls of the source: *. This excerpt belongs to a sample that is enriched for hits.
SMILES,aSyn 5UTR act
O=C(COC(=O)c1c(F)cccc1Cl)NC1CCCC1,-78*
CN(C)/C=N/C(=S)Nc1ccc(Cl)c(Cl)c1,-66*
CCN(CC)Cc1c(O)ccc2c(=O)c(-c3ccccc3)coc12,-64*
CCN(CC)C(=O)c1ccc2c(c1[N+](=O)[O-])C(=O)c1ccccc1C2=O,-93*
Cc1ccc2nc(-c3ccc(N4C(=O)CC(N5CCC(C(N)=O)CC5)C4=O)cc3)sc2c1 (stereo not drawn),-72*
COc1ccccc1-c1cc(C(=O)NCCc2ccccc2)no1,-114*
O=c1cc(-c2ccccc2F)oc2ccccc12,-111*
O=C(/C=C/c1ccco1)NC(=S)Nc1ccccc1,-104*
COc1cccc2sc3ccc(C#CC4(O)CCCCC4)cc3c(=O)c12,-191*
CC(Oc1ccccc1)C(=O)NC1=NCCS1 (stereo not drawn),-108*
Cc1cc(C(=O)CSc2nc3ccccc3c(=O)[nH]2)c(C)n1C,-130*
C=CCNc1nnc(Sc2ncccc2[N+](=O)[O-])s1,-115*
CCn1nnnc1SCC(=O)c1ccc(C)cc1,-66*
CCOc1ccccc1NC(=O)Cn1nnc(C(=O)NCc2ccco2)c1N,85
CCCc1nn(C)c(C(=O)Nc2cccc(C)c2)c1Cl,-123*
O=C(/C=C/c1cccs1)Nc1nccs1,-97*
COCC1CCN(C(=O)c2cc(COc3cc(C)c(Cl)c(C)c3)on2)C1 (stereo not drawn),-91*
O=C(Nc1ccc2oc(-c3cccnc3)nc2c1)c1ccco1,-135*
Cc1cccc(/C=C2/Sc3ccc(C(=O)NCCCN4CCOCC4)cc3NC2=O)c1,-69*
CN(C)CC/C=C1\c2ccc(F)cc2Sc2cc(F)c(Cl)cc21,103
Cc1csc(NC(=O)CSc2nsc(SCC(=O)Nc3nc(C)cs3)c2C#N)n1,-210*
COc1ccccc1/C=C/C(=O)Nc1ccc2c(c1)CCC2,-151*
COc1ccc2c(c1)CC/C2=N\OC(=O)c1cccc(C)c1,-230*
Cc1nc(N)sc1C(=O)N/N=C/c1ccccc1[N+](=O)[O-],-133*
CCN(CC)c1ccc2cc(C(N)=O)c(=O)oc2c1,-98*
SMILES,aSyn 5UTR act
CCNC(=S)Nc1ccc(N2CCCCC2)cc1,-159*
CSc1nc(-c2ccccc2)cn1-c1ccc(NC(C)=O)cc1,-106*
CCCCCCN1Cc2ccccc2C1,-117*
CC(=O)Nc1ccc(/C=N/Nc2nc3ccccc3[nH]2)cc1,-101*
COc1ccc(-c2cnnc(N/N=C/c3ccc(O)c(O)c3)n2)cc1,-90*
COc1cc(C=O)ccc1OCCCOc1ccccc1[N+](=O)[O-],-95*
CCOc1ccc(N(CC(=O)Nc2ccc(C)c(C)c2)S(C)(=O)=O)cc1,-171*
c1ccc(Cc2nnc(-c3ccccc3)o2)cc1,-120*
CC1(C)CC(=O)C(C=Nc2ccc3c(c2)OCO3)=C(O)C1,-71*
CC(NC(=O)Nc1ccc2c(c1)OCO2)C1CCCO1 (stereo not drawn),-112*
COc1ccc(NCc2ccc(OC)c(OC)c2)cc1,-105*
COc1cc(/C=N/N=C2/NC(=O)C(CC(=O)O)S2)ccc1OCc1ccc(Cl)cc1 (stereo not drawn),-149*
CC(C)(CO)NC(=O)c1ccc2c(c1)C(=O)c1ccccc1-2,-96*
O=C(NCc1ccco1)c1sc2ccccc2c1Cl,-114*
CC(C)(C)C1CCc2c(sc(NC(=O)c3ccncc3)c2C(N)=O)C1 (stereo not drawn),-131*
Cc1ccc(Nc2c([N+](=O)[O-])ccc3c2=NC2(CCCCC2)N=3)cc1,-68*
CC(C)(C)C(=O)Nc1nc2ccc(S(C)(=O)=O)cc2s1,-112*
CC(C)CCNC(=S)Nc1ccc(Br)cc1,-69*
CCOC(=O)c1cnc2cc3c(cn2c1=O)CCCC3,-132*
CCOc1ccc(NC(=O)c2nccnc2CO)cc1,-120*
Nc1ccccc1N=Cc1ccc(-c2cccc(Cl)c2)o1,-145*
O=c1c2ccccc2nc2c3ccccc3cnn12,-172*
Fc1ccc(N/N=C/C=C/c2ccccc2)c(F)c1,-159*
Cc1ccc(NCCC(=O)c2ccc(Cl)cc2)cc1,-119*
CCSc1nsc(NC(=O)Nc2cccc(OC)c2)n1,-140*
SMILES,aSyn 5UTR act
Clc1ccc(Nc2nc(C3CC3)cs2)cc1,-190*
O=C(CN1CCOCC1)Nc1nc2ccc([N+](=O)[O-])cc2s1,-62*
C/C(N)=C(/C#N)C(=O)CSc1nc2ccccc2[nH]1,-115*
O=c1[nH]c2ccccc2c2nc3ccccn3c12,-113*
O=C(NC(=S)NCCO)c1sc2ccccc2c1Cl,-143*
N/C(Cc1cccs1)=N\OC(=O)COc1ccccc1Cl,-174*
CCN(CC(=O)NCc1ccc(F)cc1)C(=O)c1ccc(COc2ccccc2)cc1,-67*
COc1ccc(N=Nc2nc3ccc(Br)cc3n2C)cc1,-113*
Cc1ccc(Nc2nc3ccccc3c(=O)[nH]2)cc1C,-195*
N#CC1=C(N)Oc2cc(N)ccc2C1C1CCCCC1 (stereo not drawn),-89*
O=C(/C=C/c1ccccc1)Nc1cccnc1,-143*
CCC1CCc2c(sc(NC(=O)c3ccoc3C)c2C(N)=O)C1 (stereo not drawn),-89*
Cc1ccc2nc(-c3ccsc3)c(NC3CCCC3)n2c1,-64*
COC(=O)Cc1ccc(NC(=O)c2cccs2)cc1,-159*
CC(C)=CC(=O)Nc1nc2ccc([N+](=O)[O-])cc2s1,-83*
O=[N+]([O-])c1ccccc1/C=N/N1CCN(Cc2ccccc2)CC1,-101*
O=C(Nc1cccc2ccccc12)c1cnccn1,-96*
COc1ccc(/C=C/c2ccc3ccccc3[n+]2C)cc1OC,-124*
O=C(Nc1nnc(SCc2ccccc2F)s1)C1=COCCO1,-117*
CCCOc1ccc(C(=O)Nc2ccc3c(c2)OCO3)cc1,-95*
Cc1cc(C)n(CC(O)COc2ccc3ccccc3c2)n1 (stereo not drawn),-114*
CC(=O)Nc1ncc(N=Nc2cccc(C(F)(F)F)c2)s1,-79*
Cc1nc2ccccc2cc1OCc1ccc(Cl)cc1,-72*
COc1cc(N=Nc2ccc3ccccc3c2)ccc1O,-144*
CCOC(=O)c1csc(NC(=O)c2ccccc2)n1,-158*
SMILES,aSyn 5UTR act
CC(C)(C)NC(=S)N/N=C\c1ccc(-c2ccc([N+](=O)[O-])cc2)o1,-79*
O=[N+]([O-])c1ccc(-c2ccc(/C=N/O)o2)cc1,-95*
CN(C)c1ccc(N/C=C/C(=O)c2ccccc2)cc1,-65*
COc1ccc(OCC(=O)Nc2cccc(-c3nc4ccccc4[nH]3)c2)cc1,-159*
CCOC(=O)N/N=C/c1ccc(N(CC)CC)cc1O,-432*
Cc1cc(C(=O)CSc2nnc(N)s2)c(C)n1C1CC1,-88*
COc1ccc2c(/C=N/Nc3ccc(C(=O)O)cc3)c[nH]c2c1,-135*
O=C(NCCc1ccc(F)cc1)NC12CC3CC(CC(C3)C1)C2,-117*
COc1ccc(C(=O)NC(=S)NNC(=O)c2ccc3ccccc3n2)cc1,73

# High-throughput results deposited in PubChem by Broad Institute.
